# Measurements published in ChEMBL document CHEMBL1961873, “Compounds: GSK PKIS; Assays: Nanosyn kinase panel” (2012).
# Legend:
# [1] = target: T1, Ephrin type-B receptor 2 (Homo sapiens) (UniProt P29323); conditions: at 1 µM
# T1 sequence (whole entry): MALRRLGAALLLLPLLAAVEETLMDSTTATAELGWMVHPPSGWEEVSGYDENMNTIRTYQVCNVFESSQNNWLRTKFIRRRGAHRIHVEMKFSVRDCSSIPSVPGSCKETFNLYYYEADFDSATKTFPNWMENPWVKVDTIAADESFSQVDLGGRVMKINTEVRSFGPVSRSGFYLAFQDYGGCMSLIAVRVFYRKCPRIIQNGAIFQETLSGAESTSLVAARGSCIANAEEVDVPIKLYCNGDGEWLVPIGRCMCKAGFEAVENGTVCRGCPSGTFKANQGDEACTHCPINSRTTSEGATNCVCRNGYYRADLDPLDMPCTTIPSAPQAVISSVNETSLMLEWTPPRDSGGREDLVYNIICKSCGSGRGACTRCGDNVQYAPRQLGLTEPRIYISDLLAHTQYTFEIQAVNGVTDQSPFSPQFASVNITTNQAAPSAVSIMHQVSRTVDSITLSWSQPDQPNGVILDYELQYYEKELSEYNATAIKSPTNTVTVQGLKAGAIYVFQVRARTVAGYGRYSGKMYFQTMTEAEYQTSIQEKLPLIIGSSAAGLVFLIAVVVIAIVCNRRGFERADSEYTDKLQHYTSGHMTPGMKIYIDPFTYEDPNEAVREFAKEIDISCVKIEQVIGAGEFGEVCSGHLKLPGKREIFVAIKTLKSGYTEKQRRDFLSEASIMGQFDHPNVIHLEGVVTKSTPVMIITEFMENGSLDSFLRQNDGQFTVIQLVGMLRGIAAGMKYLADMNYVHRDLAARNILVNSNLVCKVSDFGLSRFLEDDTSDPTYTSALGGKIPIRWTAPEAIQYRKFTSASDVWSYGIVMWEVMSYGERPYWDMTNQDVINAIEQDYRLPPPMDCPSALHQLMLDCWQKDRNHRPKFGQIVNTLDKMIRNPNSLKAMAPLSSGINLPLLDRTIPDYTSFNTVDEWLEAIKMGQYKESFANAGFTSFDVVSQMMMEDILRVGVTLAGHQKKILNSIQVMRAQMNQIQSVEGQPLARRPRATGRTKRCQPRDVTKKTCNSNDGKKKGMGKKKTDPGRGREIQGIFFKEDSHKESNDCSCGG
# [2] = target: T2, Ephrin type-B receptor 3 (Homo sapiens) (UniProt P54753); conditions: at 0.1 µM
# T2 sequence (whole entry): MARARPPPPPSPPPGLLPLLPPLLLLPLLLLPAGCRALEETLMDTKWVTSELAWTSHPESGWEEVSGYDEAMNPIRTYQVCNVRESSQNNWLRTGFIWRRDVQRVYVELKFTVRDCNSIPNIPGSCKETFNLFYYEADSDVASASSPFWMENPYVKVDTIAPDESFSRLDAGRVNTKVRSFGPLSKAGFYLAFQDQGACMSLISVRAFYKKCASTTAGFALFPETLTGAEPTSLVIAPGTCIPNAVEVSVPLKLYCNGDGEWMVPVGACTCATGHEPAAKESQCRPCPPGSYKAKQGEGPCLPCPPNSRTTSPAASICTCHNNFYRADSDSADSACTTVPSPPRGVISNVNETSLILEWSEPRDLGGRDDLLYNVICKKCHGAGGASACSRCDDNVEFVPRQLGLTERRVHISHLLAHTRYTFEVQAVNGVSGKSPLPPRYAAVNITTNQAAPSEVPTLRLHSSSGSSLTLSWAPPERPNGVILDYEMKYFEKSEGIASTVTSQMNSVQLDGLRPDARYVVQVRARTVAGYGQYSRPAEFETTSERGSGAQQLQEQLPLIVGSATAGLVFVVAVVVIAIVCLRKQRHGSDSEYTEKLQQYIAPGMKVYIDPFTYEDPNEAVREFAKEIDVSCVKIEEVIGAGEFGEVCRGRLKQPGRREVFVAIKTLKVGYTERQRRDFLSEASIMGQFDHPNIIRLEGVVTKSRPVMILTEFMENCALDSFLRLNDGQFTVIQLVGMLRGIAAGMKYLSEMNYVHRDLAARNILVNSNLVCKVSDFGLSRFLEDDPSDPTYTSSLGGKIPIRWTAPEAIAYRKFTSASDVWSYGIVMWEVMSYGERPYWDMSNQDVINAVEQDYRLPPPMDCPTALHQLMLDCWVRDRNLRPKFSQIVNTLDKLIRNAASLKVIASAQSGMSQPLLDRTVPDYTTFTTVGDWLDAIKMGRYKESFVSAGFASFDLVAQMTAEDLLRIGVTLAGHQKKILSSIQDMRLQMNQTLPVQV
# [3] = target: T2, Ephrin type-B receptor 3 (Homo sapiens); conditions: at 1 µM
# [4] = target: T3, Ephrin type-B receptor 4 (Homo sapiens) (UniProt P54760); conditions: at 0.1 µM
# T3 sequence (whole entry): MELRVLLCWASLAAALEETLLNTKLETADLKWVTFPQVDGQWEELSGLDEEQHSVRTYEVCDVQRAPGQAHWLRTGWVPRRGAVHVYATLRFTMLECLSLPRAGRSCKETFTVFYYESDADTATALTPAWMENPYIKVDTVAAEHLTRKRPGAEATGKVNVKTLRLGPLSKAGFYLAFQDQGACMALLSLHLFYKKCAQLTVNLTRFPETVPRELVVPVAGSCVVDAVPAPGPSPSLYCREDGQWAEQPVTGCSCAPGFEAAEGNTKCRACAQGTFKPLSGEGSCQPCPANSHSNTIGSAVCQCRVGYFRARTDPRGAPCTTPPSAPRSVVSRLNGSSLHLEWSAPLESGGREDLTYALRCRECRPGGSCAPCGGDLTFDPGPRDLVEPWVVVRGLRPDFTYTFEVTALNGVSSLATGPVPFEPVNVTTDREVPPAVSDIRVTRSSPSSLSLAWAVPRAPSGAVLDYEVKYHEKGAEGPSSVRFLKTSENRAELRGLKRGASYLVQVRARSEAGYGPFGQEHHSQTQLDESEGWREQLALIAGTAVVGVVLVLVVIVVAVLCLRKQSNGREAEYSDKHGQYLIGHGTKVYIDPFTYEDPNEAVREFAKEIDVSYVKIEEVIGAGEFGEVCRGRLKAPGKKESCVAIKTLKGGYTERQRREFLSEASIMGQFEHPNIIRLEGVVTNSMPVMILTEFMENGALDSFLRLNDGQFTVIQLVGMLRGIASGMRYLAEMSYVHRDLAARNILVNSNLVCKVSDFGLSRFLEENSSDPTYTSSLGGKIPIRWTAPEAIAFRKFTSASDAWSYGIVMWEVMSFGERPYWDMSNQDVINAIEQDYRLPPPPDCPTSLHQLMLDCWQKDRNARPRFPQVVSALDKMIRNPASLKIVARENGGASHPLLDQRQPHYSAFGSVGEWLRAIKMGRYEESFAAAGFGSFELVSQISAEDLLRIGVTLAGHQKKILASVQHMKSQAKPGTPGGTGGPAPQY
# [5] = target: T3, Ephrin type-B receptor 4 (Homo sapiens); conditions: at 1 µM
# [6] = target: Receptor tyrosine-protein kinase erbB-2 (Homo sapiens) (UniProt P04626); conditions: at 0.1 µM
# Sequence of Receptor tyrosine-protein kinase erbB-2 (Homo sapiens) (P04626 whole entry): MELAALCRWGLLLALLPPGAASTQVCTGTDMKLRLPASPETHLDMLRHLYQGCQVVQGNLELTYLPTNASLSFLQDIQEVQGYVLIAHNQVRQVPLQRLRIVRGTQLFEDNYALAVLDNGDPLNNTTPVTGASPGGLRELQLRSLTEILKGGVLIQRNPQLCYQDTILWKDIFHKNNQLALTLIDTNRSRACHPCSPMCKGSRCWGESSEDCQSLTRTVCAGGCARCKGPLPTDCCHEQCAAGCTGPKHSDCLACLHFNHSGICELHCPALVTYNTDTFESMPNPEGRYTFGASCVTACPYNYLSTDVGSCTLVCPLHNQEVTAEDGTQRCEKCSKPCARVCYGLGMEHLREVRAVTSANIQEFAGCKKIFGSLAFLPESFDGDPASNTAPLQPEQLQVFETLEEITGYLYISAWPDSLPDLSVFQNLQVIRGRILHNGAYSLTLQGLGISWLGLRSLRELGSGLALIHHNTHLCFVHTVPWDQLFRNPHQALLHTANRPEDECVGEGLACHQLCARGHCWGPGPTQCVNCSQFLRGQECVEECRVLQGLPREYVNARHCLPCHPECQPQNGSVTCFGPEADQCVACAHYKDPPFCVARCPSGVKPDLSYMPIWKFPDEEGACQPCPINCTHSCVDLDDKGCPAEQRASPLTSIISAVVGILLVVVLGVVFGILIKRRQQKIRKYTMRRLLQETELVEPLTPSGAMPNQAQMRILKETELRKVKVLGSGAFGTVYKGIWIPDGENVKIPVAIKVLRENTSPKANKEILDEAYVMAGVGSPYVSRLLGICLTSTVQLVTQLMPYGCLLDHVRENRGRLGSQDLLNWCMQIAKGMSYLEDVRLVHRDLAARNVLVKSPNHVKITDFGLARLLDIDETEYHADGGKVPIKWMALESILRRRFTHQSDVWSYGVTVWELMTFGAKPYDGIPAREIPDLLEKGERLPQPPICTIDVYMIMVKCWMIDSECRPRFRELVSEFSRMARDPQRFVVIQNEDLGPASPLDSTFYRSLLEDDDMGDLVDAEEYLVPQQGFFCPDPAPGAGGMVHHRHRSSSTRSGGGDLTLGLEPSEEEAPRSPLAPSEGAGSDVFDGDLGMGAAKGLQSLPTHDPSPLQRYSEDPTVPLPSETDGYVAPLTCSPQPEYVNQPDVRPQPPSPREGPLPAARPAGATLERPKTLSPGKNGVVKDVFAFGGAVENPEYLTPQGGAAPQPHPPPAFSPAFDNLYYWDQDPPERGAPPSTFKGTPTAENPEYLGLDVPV
# [7] = target: Receptor tyrosine-protein kinase erbB-2 (Homo sapiens) (UniProt P04626); conditions: at 1 µM
# [8] = target: Receptor tyrosine-protein kinase erbB-4 (Homo sapiens) (UniProt Q15303); conditions: at 0.1 µM
# Sequence of Receptor tyrosine-protein kinase erbB-4 (Homo sapiens) (Q15303 whole entry): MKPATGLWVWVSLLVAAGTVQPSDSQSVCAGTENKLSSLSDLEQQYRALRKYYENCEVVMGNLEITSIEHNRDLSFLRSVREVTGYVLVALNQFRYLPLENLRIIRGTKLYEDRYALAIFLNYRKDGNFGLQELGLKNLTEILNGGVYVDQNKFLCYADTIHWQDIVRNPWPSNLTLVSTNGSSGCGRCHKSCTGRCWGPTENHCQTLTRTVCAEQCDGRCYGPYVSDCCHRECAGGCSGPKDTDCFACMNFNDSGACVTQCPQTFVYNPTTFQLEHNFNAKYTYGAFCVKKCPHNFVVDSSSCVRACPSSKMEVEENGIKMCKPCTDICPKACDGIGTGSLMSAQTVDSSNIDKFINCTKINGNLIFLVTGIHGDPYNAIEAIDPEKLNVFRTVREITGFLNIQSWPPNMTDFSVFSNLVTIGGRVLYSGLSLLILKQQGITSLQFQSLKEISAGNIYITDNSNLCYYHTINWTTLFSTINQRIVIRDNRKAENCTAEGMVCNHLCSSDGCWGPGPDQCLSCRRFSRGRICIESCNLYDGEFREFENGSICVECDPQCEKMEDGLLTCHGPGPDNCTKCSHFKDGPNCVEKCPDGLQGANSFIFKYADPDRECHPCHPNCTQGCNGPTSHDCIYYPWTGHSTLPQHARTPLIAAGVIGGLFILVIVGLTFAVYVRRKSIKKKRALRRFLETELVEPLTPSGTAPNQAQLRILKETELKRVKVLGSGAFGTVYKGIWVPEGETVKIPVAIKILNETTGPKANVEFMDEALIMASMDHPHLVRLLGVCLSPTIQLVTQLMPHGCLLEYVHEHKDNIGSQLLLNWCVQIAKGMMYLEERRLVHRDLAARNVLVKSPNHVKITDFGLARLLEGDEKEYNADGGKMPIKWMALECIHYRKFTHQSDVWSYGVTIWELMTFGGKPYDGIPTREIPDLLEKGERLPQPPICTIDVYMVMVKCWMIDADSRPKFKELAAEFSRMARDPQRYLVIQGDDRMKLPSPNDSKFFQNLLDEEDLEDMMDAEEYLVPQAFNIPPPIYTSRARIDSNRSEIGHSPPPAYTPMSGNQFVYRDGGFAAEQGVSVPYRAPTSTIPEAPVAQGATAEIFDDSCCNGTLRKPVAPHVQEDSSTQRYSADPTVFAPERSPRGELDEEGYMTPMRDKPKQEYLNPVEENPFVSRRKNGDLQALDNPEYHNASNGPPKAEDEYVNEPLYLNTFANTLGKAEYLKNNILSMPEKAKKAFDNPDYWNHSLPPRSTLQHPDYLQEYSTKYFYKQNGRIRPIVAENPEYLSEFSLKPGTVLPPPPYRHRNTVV
# [9] = target: Receptor tyrosine-protein kinase erbB-4 (Homo sapiens) (UniProt Q15303); conditions: at 1 µM
# [10] = target: Tyrosine-protein kinase Fer (Homo sapiens) (UniProt P16591); conditions: at 0.1 µM;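 note: reported figures are averaged percent inhibition of FER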
# Sequence of Tyrosine-protein kinase Fer (Homo sapiens) (P16591 whole entry, looked up): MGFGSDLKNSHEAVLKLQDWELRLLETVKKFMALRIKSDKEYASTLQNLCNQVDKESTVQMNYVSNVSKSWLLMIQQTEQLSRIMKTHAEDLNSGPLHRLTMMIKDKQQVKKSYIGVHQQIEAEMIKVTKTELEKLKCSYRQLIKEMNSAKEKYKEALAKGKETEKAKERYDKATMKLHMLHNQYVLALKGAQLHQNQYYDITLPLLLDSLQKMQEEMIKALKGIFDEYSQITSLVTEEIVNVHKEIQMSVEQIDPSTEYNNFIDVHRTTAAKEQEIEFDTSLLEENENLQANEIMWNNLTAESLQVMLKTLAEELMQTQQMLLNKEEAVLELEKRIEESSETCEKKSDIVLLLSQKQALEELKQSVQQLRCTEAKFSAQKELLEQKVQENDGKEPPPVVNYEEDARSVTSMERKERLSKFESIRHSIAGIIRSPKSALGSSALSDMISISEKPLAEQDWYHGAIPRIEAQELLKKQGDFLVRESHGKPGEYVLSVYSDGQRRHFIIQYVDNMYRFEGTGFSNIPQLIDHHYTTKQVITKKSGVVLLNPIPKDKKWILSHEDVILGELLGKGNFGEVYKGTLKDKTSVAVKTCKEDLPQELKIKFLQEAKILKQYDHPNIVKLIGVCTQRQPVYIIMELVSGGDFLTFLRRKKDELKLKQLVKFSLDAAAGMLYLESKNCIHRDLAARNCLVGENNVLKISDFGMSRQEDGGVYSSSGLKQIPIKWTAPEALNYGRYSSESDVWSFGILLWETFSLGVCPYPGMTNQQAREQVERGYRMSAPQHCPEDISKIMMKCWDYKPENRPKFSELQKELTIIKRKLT
Structure (SMILES),inhibition [1] [%],inhibition [2] [%],inhibition [3] [%],inhibition [4] [%],inhibition [5] [%],inhibition [6] [%],inhibition [7] [%],inhibition [8] [%],inhibition [9] [%],inhibition [10] [%]
CS(=O)(=O)Nc1ccc(-c2ccc3c(NC(=O)C4CC4)n[nH]c3c2)cc1,11.6,4.92,4.97,2.13,4.33,-0.58,-2.83,-5.65,9.99,9.81
CNC(=O)c1ncccc1Nc1nc(Nc2cc3c(cc2OC)CCCN3C(=O)CN(C)C)nc2[nH]ccc12,9.33,4.77,-0.74,1.64,2.22,3.4,3.24,10.7,20.2,71.3
Cc1cc(O)cc(C)c1/C=C/c1cncc(C(=O)OC(C)(C)C)c1,68,17.4,49.2,24.8,70.4,1.78,2.48,8.1,16.1,4.09
CCCNc1cccc(-n2ncc3c(N/N=C/c4ccncc4)ncnc32)c1,9.31,-1.29,1.75,1.55,5.77,2.33,4.49,11.8,43,-0.72
COc1cccc(Nc2nccc(-c3cnn4ncccc34)n2)c1,36,1.65,-3.88,2.75,16.1,-0.16,1.64,8.21,3.05,9.45
CN(C)CCNC(=O)Nc1ccc(N(C)c2ccnc(Nc3ccc(CS(C)(=O)=O)cc3)n2)cc1,15.1,5.05,1.99,2.45,3.65,0.75,-0.72,8.93,9.37,4.17
COc1ccc2ncn(-c3cc(O[C@H](C)c4ccccc4C(F)(F)F)c(C(N)=O)s3)c2c1,1.95,1.32,0.52,-1.21,1.77,-0.36,-1.72,1.06,3.12,1.06
CN1CCC(n2cnc(-c3ccc(F)cc3)c2-c2ccnc(NCCO)n2)CC1,10.7,4.67,2,1.85,8.07,0.93,6.66,9.26,12.3,7.03
